High-throughput results as filed in PubChem.
Hits are enriched below; roughly 6.6% of the tested compounds scored in any of these assays.
NR3A LBD binder: modulates the human NR3A ligand-binding domain; AID 1259313; 340,000 tested, 2.5% active; NR3A LBD differential scanning fluorimetry, Tm shift; 0% = protein alone, 100% = glycine-bound protein; Tm shift relative to glycine control, % at 25 µM;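 active = melting temperature shift of at least 10% of the positive control shift, at one fixed dose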
MPTP block: permeability transition pore inhibition | isolated mouse mitochondria, Ca2+ swelling absorbance, 30 min | inhibition, % at 10 µM | 360,000 tested, 1.4% active | AID 602449;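 active = inhibition of 50% or more, scaled per plate between neutral and stimulator controls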;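 also: 0% = DMSO wells given calcium and 100% = 1 mM EGTA wells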
Beta cell apopt: beta cell apoptosis inhibition. protection from apoptosis, % (test concentration not listed). AID 435005. INS-1E cytokine-induced death, ATP luminescence, 48 h; percent of positive-control rescue, neutral wells zero. 300,000 tested, 0.8% active;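 active = Every replicate reaches about 75%, or at least half do and their mean reaches it too, limit read from the data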;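 also: 0% = cytokine-treated negative control wells and 100% = positive control rescue; higher means more ATP so stronger rescue from cytokine killing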
Gli-Sufu block: antagonists of Gli-Sufu signaling. inhibition, % at 5 µM. Sufu-KO-LIGHT fibroblasts, Gli luciferase reporter luminescence. 340,000 tested, 0.74% active;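 active = inhibition above about 55%, limit read from the data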;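 also: 0% = DMSO-treated cells and 100% = wells with medium but no cells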
Mdm2 MdmX PPI: human Mdm2/MdmX binding inhibition. AID 485346. SaOS-2 split-luciferase Mdm2/MdmX complementation, luminescence. O15151+Q00987. inhibition, % at 8 µM. 330,000 tested, 3% active;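 active = inhibition of at least 50% at 8 µM in the primary screen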
Target sequence (O15151 whole entry, looked up): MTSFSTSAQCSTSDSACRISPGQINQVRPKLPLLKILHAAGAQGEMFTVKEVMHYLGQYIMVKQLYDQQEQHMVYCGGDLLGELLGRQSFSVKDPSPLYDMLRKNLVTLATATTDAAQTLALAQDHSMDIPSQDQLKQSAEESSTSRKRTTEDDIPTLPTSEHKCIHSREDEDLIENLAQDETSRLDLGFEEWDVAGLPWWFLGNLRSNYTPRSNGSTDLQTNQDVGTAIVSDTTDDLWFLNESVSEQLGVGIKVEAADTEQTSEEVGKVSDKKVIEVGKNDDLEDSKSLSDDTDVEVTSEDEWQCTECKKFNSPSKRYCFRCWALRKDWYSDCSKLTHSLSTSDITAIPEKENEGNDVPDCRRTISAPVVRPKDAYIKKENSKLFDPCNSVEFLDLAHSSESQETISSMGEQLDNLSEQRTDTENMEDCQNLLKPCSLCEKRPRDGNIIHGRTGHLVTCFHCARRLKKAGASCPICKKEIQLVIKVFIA
Target sequence (Q00987 whole entry, looked up): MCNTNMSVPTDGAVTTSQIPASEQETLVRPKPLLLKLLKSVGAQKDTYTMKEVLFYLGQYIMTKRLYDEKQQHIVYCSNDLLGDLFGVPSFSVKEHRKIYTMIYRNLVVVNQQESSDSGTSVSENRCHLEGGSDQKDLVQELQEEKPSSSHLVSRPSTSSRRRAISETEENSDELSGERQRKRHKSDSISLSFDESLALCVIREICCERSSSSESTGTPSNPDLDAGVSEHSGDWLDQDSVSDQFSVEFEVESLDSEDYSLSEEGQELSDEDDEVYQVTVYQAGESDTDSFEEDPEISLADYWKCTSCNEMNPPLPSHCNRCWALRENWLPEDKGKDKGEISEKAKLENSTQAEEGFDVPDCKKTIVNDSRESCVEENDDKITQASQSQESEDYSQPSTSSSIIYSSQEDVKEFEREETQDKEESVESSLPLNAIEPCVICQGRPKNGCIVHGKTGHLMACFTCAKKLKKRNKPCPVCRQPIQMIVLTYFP
CSC inhib: cancer stem cell inhibition | inhibition, % at 7.5 µM | cancer stem cell-like cells viability, luminescence | 300,000 tested, 1.1% active; in the data active = inhibition above about 75%; tested in HMLE shEcad cells
Rh123 counter: membrane potential counter-screen of mitochondrial pore inhibitors; inhibition, % at 10 µM; isolated mitochondria, Rhodamine 123 fluorescence; 5,000 tested, 78% active; shares compounds with MPTP block; in the data active = inhibition above about 22%;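 also: 0% = DMSO vehicle and 100% = positive control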
MPTP abs DR: MPTP inhibition, dose response swelling confirmation | shares compounds with MPTP block | isolated mitochondria swelling, absorbance | IC50, µM | 780 tested, 58% active; in the data active = IC50 below about 20 µM
MPTP counter DR: active in counter-screen for permeability transition pore inhibitors. isolated mitochondria counterscreen, fluorescence read-out. shares compounds with MPTP block. AID 651564. IC50, µM. 780 tested, 49% active; in the data active = IC50 below about 80 µM
Active calls of the source: *; i = inactive; ? = inconclusive; · = no result given.

SMILES | NR3A LBD binder | MPTP block | Beta cell apopt | Gli-Sufu block | Mdm2 MdmX PPI | CSC inhib | Rh123 counter | others
Oc1cccc2cc3cccc(O)c3c(O)c12 | -1 | 1 | -3 | 4 | 7 | 2 | ·
Cc1ccc(NC(=O)CCNC(=O)c2ccccc2Cl)cc1S(=O)(=O)N1CCCCCC1 | -2 | -1 | -4 | -7 | 21 | 6 | ·
CCOC(=O)c1ccc(NC(=O)Nc2ccc(F)cc2)cc1 | 35* | 97* | 6 | -27 | -6 | 19 | 85*
O=C(Nc1ccc(Cl)c(Cl)c1)N1CCSC1c1ccco1 (stereo not drawn) | -3 | 92* | 103* | 16 | 18 | 40 | 91*
O=C(Nc1cccc(-c2cccc(F)c2)c1)C1CCN(C2CCC2)CC1 | 0 | 64* | · | 30 | 49 | · | -8 | MPTP abs DR=7.7*;MPTP counter DR=58*
Cc1ccc(NC(=O)NCC2CC2(Cl)Cl)cc1 (stereo not drawn) | -2 | 0 | -3 | -47 | -59 | 6 | ·
N#Cc1c(-c2ccc(Br)cc2)cc(-c2cccnc2)nc1N | -1 | -3 | 3 | 6 | -5 | 2 | ·
CN1CCN(/N=C/c2ccc(-c3ccccc3)cc2)CC1 | -1 | 70* | 4 | -37 | -23 | -19 | -11
Cc1ccc(O)c(-c2cc3ccccc3[nH]2)c1 | 22* | 53* | 3 | 6 | 8 | 44 | 49*
Cc1ccc(S(=O)(=O)c2nc(-c3ccc(F)cc3)oc2N2CCOCC2)cc1 | 0 | 1 | -4 | 8 | -4 | -9 | ·
CC(C)C1Nc2c(O)cc(Cl)c([N+](=O)[O-])c2C2C=CCC21 (stereo not drawn) | 1 | 92* | · | 3 | · | · | 78*
O=C(CSc1cccc2cccc(Cl)c12)NCc1cccs1 | -4 | 6 | -1 | -11 | 7 | -4 | ·
Cc1ccc(S(=O)(=O)N2CCCC(C(=O)NC3=NCCS3)C2)cc1 (stereo not drawn) | 2 | 70* | -9 | -3 | 1 | -13 | 8 | MPTP abs DR=>100;MPTP counter DR=>80
CCOC(=O)/C=c1\s/c(=C\c2ccc(C#N)cc2)c(=O)n1CC(=O)NCc1ccco1 | 0 | 3 | -4 | -3 | -1 | -7 | ·
CCn1cc(C(=O)NCCCN2CCCC2)c(=O)c2cc(S(=O)(=O)N3CCc4ccccc4C3)ccc21 | -1 | -1 | 2 | 25 | 26 | 9 | ·
COc1ccc(C(OCC(O)CNC(C)c2ccccc2)c2ccc(OC)cc2)cc1 (stereo not drawn) | -1 | 97* | -2 | 25 | 44 | 9 | -7 | MPTP abs DR=7.5*;MPTP counter DR=>80
O=C(Nc1ccccc1)Nc1ccc(-n2ccc(C(F)(F)F)n2)cc1 | 7 | 79* | 116* | 40 | -57 | 40 | 82*
Cc1ccc(-n2nc3c(=O)n(CCCC(=O)NCCN4CCN(C)CC4)nc(C)c3c2C)cc1 | 0 | 0 | 10 | -19 | 0 | -1 | ·
N#CC1=C(N)NC(SCC(=O)c2ccc(Br)cc2)=C(C#N)C12CCCCC2 | 17* | 90* | · | -4 | 14 | 47 | 80*
CC(NC(=O)CN(C)CC(=O)Nc1cccc(F)c1)c1ccccc1 (stereo not drawn) | 2 | 0 | -1 | 3 | 10 | · | ·
CCOc1cc(CNCc2ccncc2)cc(Br)c1OCc1ccc(F)cc1 | 1 | 98* | 6 | 9 | -2 | 9 | 15 | MPTP abs DR=8.4*;MPTP counter DR=26*
COc1ccc(-c2cc(C(F)(F)F)n3ncc(C(=O)N(C)Cc4ccccc4)c3n2)cc1 | -1 | -1 | 16 | 20 | 15 | -9 | ·
CN1CCN(c2ccc(Cl)cc2NC(=O)/C=C/c2cccc(F)c2)CC1 | 2 | 74* | 0 | 20 | 26 | 31 | -23 | MPTP abs DR=6.8*;MPTP counter DR=>80
Cc1c(O[C@@H]2O[C@H](CO)[C@@H](O)[C@H](O)[C@H]2O)c(CO)c(O[C@@H]2O[C@H](CO)[C@@H](O)[C@H](O)[C@H]2O)c2c1O[C@@H](c1ccccc1)C[C@@H]2O | -1 | -2 | -4 | -8 | -2 | -14 | ·
COc1ccc(Nc2sc(C(=O)c3ccc(Cl)cc3)c(N)c2C(=O)Nc2ccccc2OC)cc1 | 1 | 68* | -10 | 26 | 11 | 2 | 75*
SMILES | NR3A LBD binder | MPTP block | Beta cell apopt | Gli-Sufu block | Mdm2 MdmX PPI | CSC inhib | Rh123 counter | others
CC1(C(=O)NS(=O)(=O)C2CC2)CCN(C(=O)c2ccc3c(c2)OCO3)C1 (stereo not drawn) | · | -1 | · | · | · | · | ·
COc1ccc(/C=C/C(=O)Oc2cccc(/C=N/NC(=O)Cc3ccc(Br)cc3)c2)cc1 | 4 | 3 | 23 | -62 | 32 | 14 | ·
COc1cc(C(C)=O)ccc1OCCCOc1cccc2cccnc12 | -4 | 0 | -5 | 18 | 4 | -12 | ·
CCC(=O)N1CCc2cc(S(=O)(=O)Nc3ccc4c(c3)OCCO4)ccc21 | -1 | 81* | 52 | 43 | 2 | 0 | 58*
Cc1ccc(NC(=O)c2cc(S(=O)(=O)NCCc3ccccc3)ccc2F)cc1Cl | 24* | 56* | -16 | -3 | 28 | 55 | 71*
Cc1cc(C)c(S(=O)(=O)N(C)c2ccccc2)c(C)c1 | -1 | 0 | -3 | -2 | -20 | 9 | ·
CCN1CCC(CNCc2cn(-c3ccc(OC)cc3)nc2-c2ccccc2Cl)C1 (stereo not drawn) | 1 | 84* | 4 | 15 | 15 | 8 | -13 | MPTP abs DR=9.1*;MPTP counter DR=>80
Cc1cnc(NC(=O)C2CC(=O)N(c3ccc4c(c3)OCCO4)C2)s1 (stereo not drawn) | -3 | 0 | -13 | -16 | 22 | -10 | ·
O=C(NCc1cccnc1)c1ccc(COc2ccc(Cl)cc2)cc1 | -1 | 66* | 22 | 24 | 12 | 29 | 63*
CCC1=NN(C(=O)c2cccc(Br)c2)C(O)(c2ccc(Br)cc2)C1 (stereo not drawn) | 5 | 84* | ? | 37 | 42 | 105* | 89*
O=S(=O)(c1cccs1)N1CCN(CC(O)COc2cc(Cl)ccc2Cl)CC1 (stereo not drawn) | -16 | 87* | 83* | 40 | 15 | 22 | 91*
Fc1ccccc1-c1nnc2n1N=C(c1ccc(OC(F)F)c(OCC3CC3)c1)CS2 | -5 | 2 | 8 | 12 | -15 | · | ·
CCCn1c(N)c(C(=O)CSc2nnc(N)s2)c(=O)[nH]c1=O | -1 | 0 | -4 | -23 | 9 | · | ·
O=C(CSCc1ccc(Cl)cc1)Nc1cc([N+](=O)[O-])ccc1O | 0 | 99* | -2 | -1 | 5 | 38 | 88*
COc1cc(Cl)c(C)cc1NC(=O)c1ccc(NS(=O)(=O)c2ccc(F)c(F)c2)cc1 | 32* | 51* | 15 | -5 | -11 | 20 | 60*
Cc1ccc(/C=C2/SC(=S)N(CCCC(=O)Nc3cc([N+](=O)[O-])ccc3O)C2=O)cc1 | 1 | 64* | -11 | 23 | 37 | 66 | 19 | MPTP abs DR=4.6*;MPTP counter DR=<2.5*
COCCC(=O)N1CCC(Oc2ccc(C(=O)NC3CCOC(C)(C)C3)cc2)CC1 (stereo not drawn) | -2 | -2 | -3 | -6 | -17 | -5 | ·
Clc1ccc(Cn2ncc3c(N4CCCCC4)ncnc32)cc1 | 0 | -2 | 0 | 3 | 14 | -4 | ·
Cc1csc(NC(=O)CSc2nnc(-c3ccoc3C)o2)n1 | -1 | 0 | · | -30 | -37 | -11 | ·
Nc1sccc1C(=O)NCc1ccccc1 | · | 1 | · | · | · | · | ·
CCCCNC(=S)NCCN1CCN(C(=S)NCCCC)CC1 | 0 | -2 | -4 | -1 | 10 | -11 | ·
